# Measured values published in the supplement of paper PMC10849652.
# Targets with a hit are over-represented here; the source holds about 7,900 in all. About 0.6% of all pairs of compound and target were hits. A number with no mark means an inactive call.
# Assays:
# Experiment in all cases: log2 fold change, soluble protein after heating vs DMSO (PISA); higher = thermal stabilisation; K562 cells, 10 uM, 30 min; active = over 0.2 and 3.5 SD of the protein, either way, in both replicates (recomputed)
# [1] = compound: CN1CCN(CCOc2cc(OC3CCOCC3)c3c(Nc4c(Cl)ccc5c4OCO5)ncnc3c2)CC1 [saracatinib]
# Summary of the method: (§1)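 K562 cells at 2×10^6 cells/mL were exposed to 10 μM compound for 30 min, then aliquots were heated for 3 min across 48°C-58°C, pooled, and extracted in PBS containing 0.5% NP-40 at 4°C. The supernatant after 21,000xg for 90 min was taken as soluble protein and measured by TMTpro 16plex LC-MS/MS with channel sums equalised. Thermal stability is reported relative to control samples, with values from duplicates. Fold changes are given on a log2 scale.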
# [2] = compound: CN1CC[C@H](c2c(O)cc(O)c3c(=O)cc(-c4ccccc4Cl)oc23)[C@H](O)C1 [alvocidib]
# Summary of the method: as §1
# [3] = compound: CN1CCc2c(c3ccccc3n2Cc2ccc(C(=O)NO)cc2)C1 [Tubastatin A]
# Summary of the method: as §1
# [4] = compound: CNC(=O)c1ccc(Nc2ncc(C(F)(F)F)c(NCc3nccnc3N(C)S(C)(=O)=O)n2)cc1 [defactinib]
# Summary of the method: as §1
# [5] = compound: CNCc1ccc(-c2[nH]c3cc(F)cc4c3c2CCNC4=O)cc1 [rucaparib]
# Summary of the method: as §1
# [6] = compound: CNc1nc(-c2ccc3c(N)n[nH]c3c2)cc(N2C[C@@H](C(=O)NC3CCCCC3)CC[C@H]2C)n1
# Summary of the method: as §1
# [7] = compound: COC(=O)N[C@@H](C)CNc1nccc(-c2cn(C(C)C)nc2-c2cc(Cl)cc(NS(C)(=O)=O)c2F)n1 [encorafenib]
# Summary of the method: as §1
# [8] = compound: COC(=O)[C@H](CCSC)NC(=O)C1=C(C=C(C=C1)NC[C@H](CS)N)C2=CC=CC=C2
# Summary of the method: as §1
# [9] = compound: COC1=CC=C(C=C1)CN2C=CC3=C2C=C(C=C3)C(=O)NO
# Summary of the method: as §1
# [10] = compound: CO[C@H]1C[C@@H]2CC[C@@H](C)[C@@](O)(O2)C(=O)C(=O)N2CCCC[C@H]2C(=O)O[C@H]([C@H](C)C[C@@H]2CC[C@H](n3cnnn3)[C@H](OC)C2)CC(=O)[C@H](C)/C=C(\C)[C@@H](O)[C@@H](OC)C(=O)[C@H](C)C[C@H](C)/C=C/C=C/C=C/1C [zotarolimus]
# Summary of the method: as §1
# [11] = compound: COc1cc(Nc2ncc3c(n2)-c2ccc(Cl)cc2C(c2c(F)cccc2OC)=NC3)ccc1C(=O)O [alisertib]
# Summary of the method: as §1
# [12] = compound: COc1cc2ncnc(Nc3ccc(F)c(Cl)c3)c2cc1OCCCN1CCOCC1 [gefitinib]
# Summary of the method: as §1
# [13] = compound: COc1cccc2cc(-c3nc([C@H]4CC[C@H](C(=O)O)CC4)n4ncnc(N)c34)[nH]c12
# Summary of the method: as §1
# [14] = compound: CS(=O)(=O)N1CCN(Cc2cc3nc(-c4cccc5[nH]ncc45)nc(N4CCOCC4)c3s2)CC1 [pictilisib]
# Summary of the method: as §1
# [15] = compound: COc1cc2nc(-c3cc(F)ccc3O)nc(N[C@@H]3CNC[C@H]3C(C)(C)O)c2cc1OC
# Summary of the method: as §1
# [16] = compound: CS(=O)(=O)CCNCc1ccc(-c2ccc3ncnc(Nc4ccc(OCc5cccc(F)c5)c(Cl)c4)c3c2)o1 [lapatinib]
# Summary of the method: as §1
# [17] = compound: CNC(=O)C1=CC=CC=C1NC2=NC(=NC=C2Cl)NC3=C(C=C(C=C3)N4CCOCC4)OC
# Summary of the method: as §1
# [18] = compound: COc1cc(C(=O)O)ccc1NC(=O)[C@@H]1N[C@@H](CC(C)(C)C)[C@](C#N)(c2ccc(Cl)cc2F)[C@H]1c1cccc(Cl)c1F [idasanutlin]
# Summary of the method: as §1
# [19] = compound: CN1CCN(c2nc(C3=C(c4c[nH]c5ccccc45)C(=O)NC3=O)c3ccccc3n2)CC1 [sotrastaurin]
# Summary of the method: as §1
# [20] = compound: CON(C)C(=O)N1N=C(c2cc(F)ccc2F)S[C@@]1(CCCN)c1ccccc1 [filanesib]
# Summary of the method: as §1
# Chain of UniProt Q3B7T1 (Q3B7T1 whole entry, looked up): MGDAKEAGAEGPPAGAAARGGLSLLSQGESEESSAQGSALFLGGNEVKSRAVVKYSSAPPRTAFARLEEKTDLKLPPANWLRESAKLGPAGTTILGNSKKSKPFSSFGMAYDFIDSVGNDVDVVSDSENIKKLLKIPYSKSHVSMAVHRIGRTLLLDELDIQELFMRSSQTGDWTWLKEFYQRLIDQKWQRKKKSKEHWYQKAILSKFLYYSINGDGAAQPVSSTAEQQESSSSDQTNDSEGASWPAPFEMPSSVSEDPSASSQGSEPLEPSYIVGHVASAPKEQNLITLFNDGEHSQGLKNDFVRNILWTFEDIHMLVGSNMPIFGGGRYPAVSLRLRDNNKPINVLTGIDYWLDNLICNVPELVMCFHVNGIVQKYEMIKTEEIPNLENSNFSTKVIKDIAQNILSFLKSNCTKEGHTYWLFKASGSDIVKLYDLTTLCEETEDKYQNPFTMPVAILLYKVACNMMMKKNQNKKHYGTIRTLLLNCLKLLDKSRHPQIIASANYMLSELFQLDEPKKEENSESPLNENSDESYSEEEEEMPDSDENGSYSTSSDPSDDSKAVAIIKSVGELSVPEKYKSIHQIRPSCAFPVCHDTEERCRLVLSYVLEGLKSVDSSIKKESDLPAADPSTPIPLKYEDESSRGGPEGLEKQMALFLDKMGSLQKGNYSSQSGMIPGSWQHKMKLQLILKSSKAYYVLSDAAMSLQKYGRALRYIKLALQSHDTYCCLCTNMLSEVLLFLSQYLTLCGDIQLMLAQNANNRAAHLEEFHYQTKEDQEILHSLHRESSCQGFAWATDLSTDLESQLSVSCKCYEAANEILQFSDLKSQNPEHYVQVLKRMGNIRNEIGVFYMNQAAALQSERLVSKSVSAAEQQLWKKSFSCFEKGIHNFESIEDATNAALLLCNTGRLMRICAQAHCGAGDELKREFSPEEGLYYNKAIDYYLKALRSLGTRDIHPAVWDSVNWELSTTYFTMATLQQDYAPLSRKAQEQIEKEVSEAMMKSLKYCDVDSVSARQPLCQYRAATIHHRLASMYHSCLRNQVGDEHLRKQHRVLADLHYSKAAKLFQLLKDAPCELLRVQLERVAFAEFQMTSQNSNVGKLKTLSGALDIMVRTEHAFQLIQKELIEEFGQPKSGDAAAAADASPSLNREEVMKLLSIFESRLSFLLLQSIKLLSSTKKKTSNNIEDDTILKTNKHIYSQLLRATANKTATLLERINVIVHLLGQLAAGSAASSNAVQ
# Chain of UniProt Q4LDG9 (Q4LDG9 whole entry, looked up): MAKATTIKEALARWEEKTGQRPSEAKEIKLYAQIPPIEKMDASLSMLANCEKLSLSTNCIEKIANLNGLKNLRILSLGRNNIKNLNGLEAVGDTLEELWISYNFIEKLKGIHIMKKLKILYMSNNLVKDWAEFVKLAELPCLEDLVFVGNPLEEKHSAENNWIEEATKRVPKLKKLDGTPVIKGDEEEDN
# Chain of UniProt Q8N612 (Q8N612 whole entry, looked up): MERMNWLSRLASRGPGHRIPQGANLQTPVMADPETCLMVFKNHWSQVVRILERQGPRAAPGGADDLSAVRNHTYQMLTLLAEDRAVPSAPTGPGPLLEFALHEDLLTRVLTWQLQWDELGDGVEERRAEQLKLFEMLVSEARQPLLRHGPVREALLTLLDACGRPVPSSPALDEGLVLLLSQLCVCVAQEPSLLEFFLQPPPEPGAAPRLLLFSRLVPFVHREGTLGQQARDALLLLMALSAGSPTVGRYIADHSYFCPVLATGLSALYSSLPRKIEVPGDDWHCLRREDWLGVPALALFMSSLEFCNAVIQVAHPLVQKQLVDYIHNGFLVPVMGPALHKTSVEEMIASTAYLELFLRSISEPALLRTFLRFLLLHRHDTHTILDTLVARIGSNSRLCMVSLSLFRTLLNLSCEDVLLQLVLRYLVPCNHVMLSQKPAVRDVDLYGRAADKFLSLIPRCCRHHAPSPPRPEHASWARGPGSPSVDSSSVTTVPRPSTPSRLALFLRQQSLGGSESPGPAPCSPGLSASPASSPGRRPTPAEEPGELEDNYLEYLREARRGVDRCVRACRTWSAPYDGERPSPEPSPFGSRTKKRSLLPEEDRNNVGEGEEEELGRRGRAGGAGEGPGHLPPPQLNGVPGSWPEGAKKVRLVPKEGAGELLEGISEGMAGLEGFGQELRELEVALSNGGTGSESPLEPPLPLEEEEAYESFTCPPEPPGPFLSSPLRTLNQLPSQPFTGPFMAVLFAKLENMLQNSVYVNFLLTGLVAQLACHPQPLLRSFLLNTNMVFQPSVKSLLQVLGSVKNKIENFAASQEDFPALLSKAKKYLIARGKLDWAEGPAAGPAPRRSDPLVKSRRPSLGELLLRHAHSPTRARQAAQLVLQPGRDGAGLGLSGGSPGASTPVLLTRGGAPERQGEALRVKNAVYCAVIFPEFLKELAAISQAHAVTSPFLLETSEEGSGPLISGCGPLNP
# Chain of UniProt Q86YN1 (Q86YN1 whole entry, looked up): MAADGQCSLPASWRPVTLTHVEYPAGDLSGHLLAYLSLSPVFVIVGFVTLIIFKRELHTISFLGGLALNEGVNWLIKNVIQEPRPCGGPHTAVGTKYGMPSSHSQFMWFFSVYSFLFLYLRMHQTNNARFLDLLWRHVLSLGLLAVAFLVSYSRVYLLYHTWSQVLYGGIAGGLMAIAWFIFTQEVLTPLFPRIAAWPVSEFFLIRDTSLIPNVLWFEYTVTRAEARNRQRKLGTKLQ
# Chain of UniProt Q5T6F0 (Q5T6F0 whole entry, looked up): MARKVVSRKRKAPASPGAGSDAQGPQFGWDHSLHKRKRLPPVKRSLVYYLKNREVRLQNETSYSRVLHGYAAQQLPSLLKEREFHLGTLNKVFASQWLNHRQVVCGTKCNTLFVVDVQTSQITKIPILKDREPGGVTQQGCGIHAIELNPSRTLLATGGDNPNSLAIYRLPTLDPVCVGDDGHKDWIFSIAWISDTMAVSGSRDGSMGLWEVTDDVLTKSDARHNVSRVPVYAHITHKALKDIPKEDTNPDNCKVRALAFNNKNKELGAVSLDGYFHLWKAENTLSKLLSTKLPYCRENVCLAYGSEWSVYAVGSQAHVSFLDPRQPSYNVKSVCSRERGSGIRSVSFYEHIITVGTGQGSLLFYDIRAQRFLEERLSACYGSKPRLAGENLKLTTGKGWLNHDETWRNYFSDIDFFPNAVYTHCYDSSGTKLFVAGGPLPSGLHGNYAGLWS
# Chain of UniProt Q07973 (Q07973 whole entry, looked up): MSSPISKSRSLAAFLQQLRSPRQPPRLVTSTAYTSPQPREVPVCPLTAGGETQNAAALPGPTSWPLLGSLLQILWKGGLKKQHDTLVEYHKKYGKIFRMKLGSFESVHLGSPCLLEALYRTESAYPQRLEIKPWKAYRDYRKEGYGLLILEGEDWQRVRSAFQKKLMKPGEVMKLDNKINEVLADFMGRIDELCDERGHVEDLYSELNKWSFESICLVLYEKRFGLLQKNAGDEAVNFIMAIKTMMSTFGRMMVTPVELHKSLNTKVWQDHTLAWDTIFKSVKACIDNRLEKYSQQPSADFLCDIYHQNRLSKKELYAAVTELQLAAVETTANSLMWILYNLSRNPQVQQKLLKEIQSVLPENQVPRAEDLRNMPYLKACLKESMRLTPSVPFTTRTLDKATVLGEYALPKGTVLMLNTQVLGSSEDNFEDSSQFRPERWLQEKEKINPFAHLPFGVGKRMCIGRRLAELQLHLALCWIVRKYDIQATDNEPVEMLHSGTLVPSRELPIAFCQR
# Chain of UniProt Q9Y6B2 (Q9Y6B2 whole entry, looked up): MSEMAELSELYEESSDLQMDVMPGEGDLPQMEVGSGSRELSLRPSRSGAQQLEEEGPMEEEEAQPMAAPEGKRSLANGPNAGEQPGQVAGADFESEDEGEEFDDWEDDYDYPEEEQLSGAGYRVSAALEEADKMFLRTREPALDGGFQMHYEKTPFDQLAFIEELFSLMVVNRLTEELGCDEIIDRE
# Chain of UniProt Q8TEH3 (Q8TEH3 whole entry, looked up): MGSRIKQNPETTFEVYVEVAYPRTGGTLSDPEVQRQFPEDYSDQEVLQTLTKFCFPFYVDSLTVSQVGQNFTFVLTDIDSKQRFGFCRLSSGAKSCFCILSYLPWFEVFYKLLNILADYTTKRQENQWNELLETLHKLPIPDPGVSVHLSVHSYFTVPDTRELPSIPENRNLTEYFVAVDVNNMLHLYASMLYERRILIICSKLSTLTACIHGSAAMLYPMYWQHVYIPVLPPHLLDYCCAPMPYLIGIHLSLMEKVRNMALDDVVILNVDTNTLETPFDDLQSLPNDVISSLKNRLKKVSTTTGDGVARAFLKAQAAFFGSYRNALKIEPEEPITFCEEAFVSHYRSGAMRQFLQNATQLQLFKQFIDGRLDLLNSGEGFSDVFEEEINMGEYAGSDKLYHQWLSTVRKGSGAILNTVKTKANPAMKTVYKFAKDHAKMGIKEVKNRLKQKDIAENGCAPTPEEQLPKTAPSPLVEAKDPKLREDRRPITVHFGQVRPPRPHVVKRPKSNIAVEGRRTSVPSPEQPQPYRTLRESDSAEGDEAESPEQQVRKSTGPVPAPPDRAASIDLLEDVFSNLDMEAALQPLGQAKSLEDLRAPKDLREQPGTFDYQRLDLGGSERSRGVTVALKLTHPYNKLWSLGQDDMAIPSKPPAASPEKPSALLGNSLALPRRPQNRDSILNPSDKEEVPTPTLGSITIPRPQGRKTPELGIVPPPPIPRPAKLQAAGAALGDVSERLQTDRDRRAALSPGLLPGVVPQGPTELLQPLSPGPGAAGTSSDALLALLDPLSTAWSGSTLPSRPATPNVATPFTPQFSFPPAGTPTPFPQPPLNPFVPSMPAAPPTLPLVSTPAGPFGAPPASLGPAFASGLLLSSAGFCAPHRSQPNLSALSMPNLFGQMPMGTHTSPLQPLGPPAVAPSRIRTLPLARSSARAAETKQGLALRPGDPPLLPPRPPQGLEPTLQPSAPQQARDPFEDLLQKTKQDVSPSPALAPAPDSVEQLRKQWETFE
Target,log2 fold change [1],log2 fold change [2],log2 fold change [3],log2 fold change [4],log2 fold change [5],log2 fold change [6],log2 fold change [7],log2 fold change [8],log2 fold change [9],log2 fold change [10],log2 fold change [11],log2 fold change [12],log2 fold change [13],log2 fold change [14],log2 fold change [15],log2 fold change [16],log2 fold change [17],log2 fold change [18],log2 fold change [19],log2 fold change [20]
FAM160A2 isoform 2 (UniProt Q8N612),-0.066,-0.016,-0.17,-0.002,-0.085,-0.064,-0.168,0.128,-0.082,0.067,0.031,0.158,0.103,-0.056,,,,,,
DENND1A isoform 6 (UniProt Q8TEH3),,,-0.018,-0.081,,,,-0.024,0.154,,,,,,-0.18,0.06,,,,
F2RL3 (UniProt Q96RI0),0.04,0.004,0.082,0.009,,0.005,,0.008,,-0.075,,,,,0.017,0.029,-0.051,-0.017,,
ELMO1 (UniProt Q92556),0.051,,,-0.045,,0.041,,-0.222,-0.108,,0.212,0.017,0.08,,,,-0.074,,0.046,0.072
DCAF12 (UniProt Q5T6F0),,,,,0.199,,0.112,,,,0.073,,0.036,0.16,,,,,0.058,-0.037
"DDX46, A0A0C4DG89",,,,,,,,,,,-0.083,0.261,0.032,,,,,,,
EEF1D isoform 3 (UniProt P29692),,,0.147,,,,,,,,-0.067,,-0.105,,,,-0.03,,,
DNM2 isoform 4 (UniProt P50570),-0.126,-0.072,,,-0.268,-0.235,0.107,,0.455,0.273,0.316,-0.013,-0.272,-0.123,,,-0.088,,-0.024,0.021
EID1 (UniProt Q9Y6B2),,,0.599,,,,,,,,0.024,-0.031,-0.239,0.3,0.015,-0.097,-0.111,,-0.049,0.119
DNAL1 (UniProt Q4LDG9),-0.081,-0.121,,-0.14,,0.062,,-0.13,0.009,0.024,,,,,,,,-0.098,,
EIF2AK3 (UniProt Q9NZJ5),-0.019,0.045,0.039,,-0.125,0.082,-0.216,,0.135,-0.06,-0.141,-0.161,0.078,-0.233,0.201,0.146,0.183,-0.039,,
EDRF1 (UniProt Q3B7T1),0.104,-0.006,,,0.098,0.07,0.058,,,0.419 (active),-0.033,,0.044,0.244,,,-0.111,,0.012,0.052
CYP24A1 (UniProt Q07973),-0.144,,0.365,0.394,0.115,0.078,0.075,0.016,0.1,,-0.095,-0.044,-0.306,-0.059,0.091,0.067,-0.075,0.039,,
DOLPP1 (UniProt Q86YN1),,-0.059,-0.066,-0.134,0.087,,-0.057,0.156,-0.05,-0.003,-0.022,0.013,0.011,,0.129,-0.07,0.012,-0.043,,
FADS1 (UniProt F5GYH4),,,0.123,0.06,,,,0.123,-0.373,,,,,,,,,,,
DNAJB1 (UniProt M0R128),,0.082,-0.058,-0.073,,,,0.18,,-0.062,,,,,,,,,,
EEF2K (UniProt O00418),,0.194,,-0.021,0.1,,-0.036,-0.266,,0.021,0.031,,-0.896 (active),-0.014,-0.062,-0.017,0.064,,,
EIF3J isoform 2 (UniProt O75822),0.035,,-0.082,-0.085,,-0.04,,-0.008,-0.099,,-0.074,0.047,0.02,,0.051,-0.116,-0.021,0.107,0.075,0.013
